# Inconclusive results are not listed. Unmarked numbers belong to inactive results. Activity calls are given as the source filed them. Calls come from the whole dose curve; as a rule, active = well fitted inhibition curve with a large enough effect; inconclusive = small, poorly fitted or top-dose-only effect, or effect the other way; inactive = flat fitted curve, though single readings scatter.
# Target: Ubiquitin carboxyl-terminal hydrolase 2 (Homo sapiens) (UniProt O75604)
# Test: Confirmation Assay for Inhibitors of Ubiquitin-specific Protease USP2a Using CHOP2 as the Reporter; note: nearly all actives have a fitted effect of over 55% in size;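 for activity change, negative = inhibition: plate controls were DMSO wells for no effect and full inhibition by NEM control for full effect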
# Conditions: USP2 core, Ub-CHOP2 coupled reporter fluorescence; series mostly up to 38.3 µM; activity change, negative = inhibition: at the top concentration
# Procedure, shortened: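 USP2 core (10 nM final) was preincubated with compound for 30 min at RT in Tris-HCl pH 8.0, CaCl2, beta-mercaptoethanol, CHAPS. Ub-CHOP2 and reporter substrate (25 nM final each) were added, and fluorescence (Ex 485/Em 531 nm) was read after 60 min.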
# Potency is the fitted concentration of half-maximal effect.
# Ubiquitin carboxyl-terminal hydrolase 2 (Homo sapiens), sequence (O75604 whole entry, looked up): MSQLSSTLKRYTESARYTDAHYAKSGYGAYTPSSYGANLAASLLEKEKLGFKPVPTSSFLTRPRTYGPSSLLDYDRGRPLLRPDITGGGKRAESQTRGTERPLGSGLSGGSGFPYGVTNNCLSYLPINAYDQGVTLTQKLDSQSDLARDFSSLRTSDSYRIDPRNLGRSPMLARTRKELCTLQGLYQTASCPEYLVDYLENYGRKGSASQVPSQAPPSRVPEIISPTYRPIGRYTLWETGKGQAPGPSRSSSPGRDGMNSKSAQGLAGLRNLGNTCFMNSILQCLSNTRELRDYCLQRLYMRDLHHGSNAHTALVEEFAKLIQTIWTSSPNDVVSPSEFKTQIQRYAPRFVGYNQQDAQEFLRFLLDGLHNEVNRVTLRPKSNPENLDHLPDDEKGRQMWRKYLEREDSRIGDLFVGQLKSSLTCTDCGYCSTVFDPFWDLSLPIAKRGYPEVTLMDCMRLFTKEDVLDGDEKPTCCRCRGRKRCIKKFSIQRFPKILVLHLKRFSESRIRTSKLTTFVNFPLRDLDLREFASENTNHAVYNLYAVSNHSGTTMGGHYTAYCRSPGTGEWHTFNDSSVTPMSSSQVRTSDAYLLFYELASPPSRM
SMILES,"activity change, negative = inhibition [%]",Potency
O=c1cc(CO)oc(CN2CCN(Cc3ccccc3)CC2)c1O,-0.374,
CCOC(=O)N1CCC(NC(=O)c2ccc(OC)c(CN3CC(=O)N4CCCC4C3=O)c2)CC1 (stereo not given),-1.63,
COC(=O)c1[nH]c2ccc(C)cc2c1NC(=O)CN1CCCc2ccccc21,-19.6,
O=C(CSc1ccc(Br)c2cccc(Cl)c12)Nc1ccc(S(=O)(=O)Nc2nccs2)cc1,,9.27 µM (active)
COc1ccc(/C=N/NC(=O)c2nn(-c3ccccc3)c(=O)c3c(N)scc23)cc1,-4.38,
Cc1cc(N2CCOCC2)nc(SCC(=O)c2ccc(Cl)cc2)n1,5.19,
Cc1ccc(C(C)C)c(OCc2nn(CC(=O)c3ccc(OC(F)F)cc3)c3[n+]2CCCCC3)c1,-5.42,
O=C(NN=Cc1ccc(N2CCOCC2)s1)c1ccc([N+](=O)[O-])cc1,-0.992,
CC(C)(C)C1C=C(Sc2ccccc2)C(=O)O1 (stereo not given),-0.936,
CCCOc1ccc(N2C(=O)CC(NCCc3ccc(S(N)(=O)=O)cc3)C2=O)cc1 (stereo not given),0.466,
CC1Cc2ccccc2N1C(=O)Cn1c(=O)oc2cc(S(=O)(=O)NC3CCCC3)ccc21 (stereo not given),1.18,
COCCn1nnnc1CN(CCc1ccccc1)Cc1cc2ccc(C)cc2[nH]c1=O,0.728,
Nc1ccccc1S(=O)(=O)NC1=NCCCCC1,2.55,
O=C1OC[C@@H]2CCCN2C(=O)[C@@H](CC(=O)N(CCO)Cc2ccccc2)C/C=C\C[C@@H]1Cc1ccc(F)cc1,2.66,
COc1ccc2[nH]c(=O)c(CN(C3CCCCC3)C(c3nnnn3Cc3ccco3)C(C)C)cc2c1 (stereo not given),,10.4 µM (active)
Cc1csc(NC(=O)CCn2c(=O)sc3ccccc32)n1,-5.5,
COc1cc(C)c(S(=O)(=O)NCc2ccc3c(c2)OCO3)cc1C,5.8,
O=C(Nc1ccc(N2CCCC2)cc1)c1cccc(-c2cc3ccccc3oc2=O)c1,-0.397,
COc1ccc(C(=O)C[N+]2(C)CCOCC2)cc1,2.16,
C/C(Cn1nnc2ccccc21)=N\OC(=O)c1ccccc1C,5.51,

SMILES,"activity change, negative = inhibition [%]",Potency
COc1ccc(CN(Cc2cc3cc(C)ccc3[nH]c2=O)C(=O)N(C)C)cc1,0.163,
O=C(Cn1nc(-c2cccs2)ccc1=O)Nc1ccc(Br)cc1,0.104,
COc1cc(/C=C/C(=O)OCC(=O)NC(=O)NCc2ccco2)ccc1OC(F)F,-5.33,
Cc1n[nH]c(C)c1S(=O)(=O)N1CCCC(C(=O)NC2CCCc3ccccc32)C1 (stereo not given),-2.73,
CCCCCCCC/C=C\CCCCCCCC(=O)NCCc1ccc(O)c(O)c1,-5.03,
CSc1ncccc1C(=O)OCC(=O)N1CCOCC1,-1.33,
Cc1cc(C(=O)OCC(=O)c2cccc([N+](=O)[O-])c2)c2cccc(C)c2n1,-9.73,
CC(C)CC(c1nnnn1CC1CCCO1)N1CCN(c2nc3ccccc3s2)CC1 (stereo not given),-1.59,
O=C(Nc1ccc(N2CCCC2)cc1)c1ccc(Br)cc1,,16.5 µM (active)
CC(C)N(C(=O)c1sc2cc([N+](=O)[O-])ccc2c1Cl)C(C)C,1.04,
O=C1NC[C@@H](c2ccccc2)OC(=O)[C@@H](Cc2ccc(F)cc2)CC/C=C/C[C@@H]1CC(=O)N(CCO)Cc1ccccc1,1.12,
Cc1ccc(S(=O)(=O)Cc2ccc(C(=O)N3CCN(c4ccccn4)CC3)o2)cc1,-2.6,
COc1ccccc1C(=O)N1CCN=C1SC,2.29,
CCOC(=O)C1=CN(Cc2cccc(F)c2)S(=O)(=O)NC1c1ccc(Br)cc1F (stereo not given),-4.73,
O=C(/C=N/O)NCc1cccnc1,0.699,
O=C1CS/C(=C/C(=O)c2ccccc2)N1,3.74,
Cc1cc(C)cc(C(=O)Nc2ccc(N3CCCC3)cc2)c1,-18.2,
CCOc1ccc(-c2ccc(/C=C3/C(=N)N4C(C)=CSC4=NC3=O)o2)c([N+](=O)[O-])c1,-9.31,
O=C(Nc1cccc(C(F)(F)F)c1)/C(=C\c1ccco1)NC(=O)c1cccs1,1.73,
CC(C)(C)NC(=O)CSc1nc(O)cc(=O)n1-c1ccccc1F,4.95,

# Reference: PubChem BioAssay AID493168 (National Center for Advancing Translational Sciences (NCATS), 2011)
